Values joined by “and” are separate entries in the source; they are usually repeats but may differ in a detail not shown here. Identical values can stand only once. In all, about 75,000 compounds went through this assay and about 20 (0.03%) were called active. Roughly 1% stayed inconclusive and do not appear here. The call rests on the fitted dose curve; in most records, active means well fitted inhibition curve with a large enough effect; inconclusive means small, poorly fitted or top-dose-only effect; inactive means flat fitted curve, though single readings scatter. These entries were drawn from the full list.
Target: Caspase-1 (Homo sapiens) (UniProt P29466)
Experiment: qHTS Assay for Allosteric/Competitive Inhibitors of Caspase-1
Conditions: Caspase-1 enzyme, Ac-WEHD-AFC fluorogenic rate; series mostly up to 57.5 µM; activity change, negative = inhibition: at the top concentration
Description: NIH Molecular Libraries Screening Centers Network [MLSCN]
NIH Chemical Genomics Center [NCGC]
PI Name: Dr. James Wells,
Dr. Enrique Perez-Paya, Dr.Janice Williams, Dr. Dennis Wolan, a person
The caspases (Cysteine Aspartyl Protease) comprise a related family of 14 dimeric proteases that are critical mediators of apoptosis (programmed cell death) and inflammation. The caspases represent an important class of drug targets for stroke, ischemia, cancer and inflammatory diseases. […] One goal of this project was to identify compounds that act as allosteric inhibitors via stabilizing the procaspase form of the enzyme. Previous work in Well's laboratory has shown that such allosteric inhibitors can be identified and these act by binding at the dimer interface of enzyme (Hardy, Lam et al., 2004).
The biochemical assay was configured using purified caspase 1 at a high enzyme concentration to promote formation of the homodimers and thus facilitate the identification of allosteric inhibitors. The overall goal was to identify reversible inhibitors with better drug-like properties than the currently available set of aspartyl-containing peptidomimetics that covalently bind the active site. Caspase 1 was assayed using the profluorescent substrate Ac-WEHD-AFC. After initiation of the assay with substrate the plates were rapidly read using an automated robotic system (Kalypsys, Inc.) to maintain consistent timing. A kinetic mode of detection was used where the initial rate was collected (estimated final product formation was ~10%). Compounds were screened as a concentration-titration series that ranged from 57 uM to 0.7 nM. Below is the protocol used for caspase 1.
NCGC Assay Protocol Summary:
Caspase 1 was prepared in buffer (50 mM HEPES pH 7.5, 50 mM KCl, 200 mM NaCl, 10 mM DTT, 0.1% CHAPS) at a concentration of 66.6 nM and 3 uL was dispensed to all wells using black solid Kalypsys 1536-well plates. 20 nL of DMSO containing compounds was added using a pin-tool (Kalypsys Inc.) to columns 5-48. Then 20 nL of DMSO solution from a control plate was added to columns 1-4. Controls were: Column 1, 16 point titration with each concentration in duplicate (1:1 dilutions in DMSO; final starting concentration was 57 uM) of the caspase 1 inhibitor Ac-WEHD-CHO (Alexis Biochemicals); Column 2, a 16 point titration with each concentration in duplicate of the free AFC fluorophore prepared in DMSO (Alexis Biochemicals), final starting was 40 uM; Column 3 neutral (DMSO only) control; Column 4: DMSO alone, to serve as a negative control (no substrate was added). Then 1 uL of 20 uM the substrate Ac-WEHD-AFC (Alexis Biochemicals) prepared in the same buffer was dispensed to all wells except columns 2 and 4 and the plates were immediately transferred (< 1 min) to the Viewlux. The plates were then exposed using 405 nm excitation/520 nm emission filters for 4 sec and read at 20 sec intervals for 3 min. Final enzyme concentration was 50 nM and the final substrate concentration was 5 uM.
Concentration-response curves were fitted to the data calculated from slope of the linear regression of fluorescent intensity versus time (the rate). The concentration-effect curves were then classified based on curve quality (r2), response magnitude and degree of measured activity. […] Inconclusive compounds had appreciable concentration-dependent effects on both the measured rate and the interpolated basal fluorescence intensity at the start of the reaction but where the basal fluorescent intensity was marginal (e.g. < 10-fold). Inconclusive compounds also encompass highly fluorescent compounds (>100-fold increases in fluorescent intensities values relative to controls) where artificial concentration-dependent decreases in the rate occurred at high compound concentrations due to fluorescent interferences.
Keywords: Caspase 1, proteases, profluorescent, MLSMR, MLSCN, NIH Roadmap, qHTS, NCGC

Activity change, negative = inhibition, inactive:
CC(C)N(CCNC(=O)c1ccc(-n2c(=O)c(=O)[nH]c3ccccc32)cc1)C(C)C -4.26%, Cc1ccccc1CSCC(=O)NC(=O)NC(C)(C)C 0.035%, O=C(O)CCC(=O)NCc1ccc2[nH]c3c(c2c1)CCCC3 -11.4%, CCn1ncc(C2=NOC(C(=O)Nc3ccccc3C(=O)OC)C2)c1C (stereo not drawn) -4.14%, CO[C@H]1COC(=O)[C@@H](C)NC(=O)C/C=C\[C@@H](C)[C@H](OC)COC(=O)C/C=C\[C@@H]1C 1.2% [at 11.5 µM], CO/N=C\[C@@H](C)[C@H](OCc1ccccc1)C(C)C 1.85% [at 11.5 µM], CC(=O)OCC(=O)C1CCC2C3CCC4=CC(=O)CC[C@@]4(C)C3CC[C@]12C (stereo partly drawn) 2.9%, CC(C)[C@@H](OCc1ccccc1)[C@H](C)/C=N\OC[C@@H](C)[C@H](OCc1ccccc1)C(C)C -1.54% [at 11.5 µM], COC(=O)CC1C(C)(C)C(OC(C)=O)C2CC3=C4CC(=O)OC(c5ccoc5)[C@]4(C)CCC3[C@@]1(C)C2=O (stereo partly drawn) 0.908%, O=C(CSc1nc2ccccc2[nH]1)c1cccs1 1.91%, CC(=O)Oc1c2c(c3c(c1CC=C(C)C)O[C@@]14C(=CC5CC1C(C)(C)OC4(C/C=C(\C)C(=O)O)C5=O)C3=O)OC(C)(CCC=C(C)C)C=C2 (stereo partly drawn) -4.73%, Cc1cc(C)cc(C#CC2C=CC(Oc3ccc(C4CCCC4)cc3)C(CO)O2)c1 (stereo not drawn) -0.183% [at 11.5 µM], Cc1sc2c(c1C)c(=O)n(-c1ccccc1)c1nncn21 0.0448%, CC(C)CN1CCc2nc(-c3ccccc3)c3c(c2C1)COC(C)C3 (stereo not drawn) -0.646% [at 11.5 µM], C=CCOC(=O)C(C(C)=O)C(NC(=O)OC)c1ccccc1 (stereo not drawn) -2.17% [at 11.5 µM], COc1c(C(C)C)oc2cc3oc(=O)ccc3cc12 -1.57%, Cc1oc(C)c(C(=O)NCCCC(=O)O)c1C(=O)NCCCC(=O)O 0.175%, CC(CCC(=O)O)C1CCC2C3C(O)C[C@@H]4CC(O)CC[C@@]4(C)C3CC[C@@]12C (stereo partly drawn), CN(C)CCc1c[nH]c2ccc(Cn3cncn3)cc12 -1.76%, Nc1ncn(C2OC(CO)C(O)C2O)c(=O)n1 (stereo not drawn) -1.92%, Cc1occc1C(=O)Nc1nnc(C2CCCCC2)s1 -2.34%, Oc1ccc2c(c1)OCC1c3cc4c(cc3OC21)OCO4 (stereo not drawn) -0.0099%, C#CCC(C(=O)OC)(C(=O)OC)C(C[N+](=O)[O-])c1ccccc1 (stereo not drawn) -0.949% [at 11.5 µM], O=C(c1cccs1)N1CCN(Cc2ccc3c(c2)OCO3)CC1 -3.62%, C=C[C@](C)(O)CCC1C(=C)CCC2[C@@](C)(CO)CCC[C@@]12C (stereo partly drawn) 1.13%, C=C1C([C@@]2(C)C(OC(C)=O)CC(=O)O[C@@](C)(COC(C)=O)C2CC(=O)OC)C(OC=O)C(OC(=O)C(O)C(C)CC)[C@]2(C)C(c3ccoc3)CC(=O)C12O (stereo partly drawn) -0.335%, CSc1ccc(Cl)c(C(=O)OCC(=O)N2CC(C)OC(C)C2)c1 (stereo not drawn) -2.09%, CC(C)(C)c1ccc(OC2C=CC(C#Cc3ccccc3)OC2CO)cc1 (stereo not drawn) -6.01% [at 11.5 µM], COc1cccc([C@H]2Oc3ccc(OC)cc3/C(=N\OCC[C@@H]3C=C[C@H](OC(C)=O)[C@H](COC(C)=O)O3)[C@@H]2O)c1 -0.817% [at 11.5 µM], CC(=O)OCCC(C)C -2.94%, CCCNC(=O)OC[C@@H]1O[C@H](c2ccccc2)C=C[C@@H]1Oc1ccc(OC)cc1 -0.962% [at 11.5 µM], CO[C@H]1COC(=O)C/C=C\[C@H](C)COC(=O)[C@@H](OCc2ccccc2)/C=C\[C@@H]1C -1.1% [at 11.5 µM], C=CCNC(=O)CCCC(=O)NCC=C -0.805%, Oc1cc(O)c2c(c1)OC(c1ccc(O)c(O)c1)C(O)C2 (stereo not drawn) -1.07%, Cn1c(=O)n2n(c1=O)[C@H]1[C@H](O)[C@H]3O[C@H]3C(=O)[C@H]1CC2 1.82% [at 11.5 µM], N#Cc1c(/N=C/N2CCCC2)oc(-c2ccccc2)c1-c1ccccc1 -3.24%, O=C(c1ccc(-n2cnnn2)cc1)N1CCN(C(c2ccccc2)c2ccccc2)CC1 -2.39%, CC(C)CO/N=C1/C[C@@H](O)[C@@H](O)[C@@H]2[C@@H]3C(=O)N(C[C@@H]4CCCO4)C(=O)[C@H]3CC[C@@H]12 -2.12% [at 11.5 µM], COC(=O)c1ccc(C(NC(=O)OCc2ccccc2)/C(C)=C/[C@@H](C)C(=O)NCc2cc(C)on2)cc1 (stereo partly drawn) -1.01%, COC(=O)[C@@H]1C[C@@]2(O)[C@H](O)[C@H](O)[C@H](O)C[C@H]2N1Cc1ccc(C)s1 1.18%, OC(CCl)CCl -4.21%, CCCn1c(-c2ccc(F)cc2)nc2c(NC3CCN(Cc4ccccc4)C3)nc(C)nc21 (stereo not drawn) -1.74%, CO[C@@H]1COC(=O)C/C=C\[C@H](C)[C@@H](NS(=O)(=O)c2ccc(C)cc2)COC(=O)C/C=C\[C@@H]1C 2.78% [at 11.5 µM] and -1.73% [at 11.5 µM], COC(=O)C1=C(N)Oc2cc(C)oc(=O)c2C1c1cccnc1 (stereo not drawn) -0.354%, COC(=O)C(C(=O)OC)[C@@H]1CCCC(=O)C1 -6.21% [at 11.5 µM], CO[C@H]1COC(=O)CCC[C@@H](C)[C@H](OC)COC(=O)[C@@H](C)NC(=O)C/C=C\[C@@H]1C -4.01% [at 11.5 µM], CC(C)C(NC(=O)OCc1ccccc1)C(=O)OCC(=O)N1C(C)CCCC1C (stereo not drawn) 2.43%, Cc1c(O)cc(O)c2c(=O)c(-c3ccc(O)cc3)coc12 4%, C/C(CCN1CCCCc2nc(C)c(C)cc21)=N\O[C@@H](C)c1cn([C@@H]2COC[C@@H]2O)nn1 -3.82% [at 11.5 µM], Cc1cc(NC(=O)COn2nnc3ccccc32)no1 -0.927%, CCC1=C(OC(=O)N(CC)CC)N2C(=O)OC(=NCCc3c[nH]c4ccccc34)[C@]2(C)[C@H]2C1=CC[C@H]1C(=O)N(CC)C(=O)[C@H]12 -2.1%, C/C(CCN1CCc2nc(-c3ccccc3)c(-c3ccccc3)cc2C1)=N\O[C@@H](C)c1cn([C@@H]2COC[C@@H]2O)nn1 -2.17% [at 11.5 µM], CCCN1Cc2cccc(C(=O)NCc3ccccc3)c2C1=O 0.937%, COC(=O)C1=C(C)N(Cc2ccccc2)C2=C3C(=O)N(c4ccccc4)C(=O)C3[C@@](O)(C(=O)OC)C(=O)N2C1c1ccccc1 (stereo partly drawn) 2.38% [at 11.5 µM], CCS(=O)(=O)N(C)[C@@H]1c2cc(C#N)ccc2OC(C)(C)[C@H]1O, CC(C)C(N)C(=O)OCCOCn1cnc2c(=O)[nH]c(N)nc21 (stereo not drawn) 1.53%, CN(CCOc1ccc(CC2SC(=O)NC2=O)cc1)c1ccccn1 (stereo not drawn) 0.247%, CC(C)C(=O)Nc1cccc(C(=O)Nc2ccc3c(c2)OCO3)c1 -1.84%, O=C(O)C(O)[C@@](O)(Cc1ccc(O)cc1)C(=O)O (stereo partly drawn) 1.66%, CCOC(=O)C1C(=O)C=C(c2ccc(OC)cc2)CC1c1ccco1 (stereo not drawn) -17%, COc1ccc(/C=C/NC(=O)Cc2ccc(OC)c(OC)c2)cc1 -0.944% [at 11.5 µM] and -1% [at 11.5 µM], C=CC(=O)c1ccc2ccccc2c1 -1.84%, CC1(C)OC2CO[C@]3(COS(N)(=O)=O)OC(C)(C)OC3C2O1 (stereo partly drawn) -0.898%, O=C(c1cnccn1)N1CCC2(CCCN(Cc3ccccc3)C2)CC1 -0.443%, CCN1CCCC1CNC(=O)Cn1cnc2ccc(S(=O)(=O)N3CCC(C)CC3)cc2c1=O (stereo not drawn) -9.64%, CCCCNc1nc(C)nc2c1nc(-c1ccccc1)n2CCCCN(CC)CC -0.324%, CC1OC(OCC2OC(Oc3c(-c4ccc(O)c(O)c4)oc4cc(O)cc(O)c4c3=O)C(O)C(O)C2O)[C@@H](O)C(O)C1O (stereo partly drawn) -2.04%, COc1ccc(CCC(=O)c2c(O)cc(OC3OC(CO)C(O)C(O)C3O[C@@H]3OC(C)C(O)C(O)C3O)cc2O)cc1O (stereo partly drawn) -0.654%, CC(=O)OCC1OC(C#CCCCc2ccccc2)C=CC1OC(C)=O (stereo not drawn) -0.276% [at 11.5 µM] and -3.22% [at 11.5 µM], CN(C)CCCCNC(=O)c1ccc(Cc2nc3ccccc3[nH]2)cc1 -0.198%, COC(=O)c1ccc(C23CC4(C2)[C@H](CN(Cc2cccnc2)[C@@H]4c2ccccc2)C3c2ccc(Cl)nc2)cc1 (stereo partly drawn) -0.327%, CN(C)/C=N/c1cc(=O)n(C)c(=O)n1CC1CC1 -0.404%, CS(=O)(=O)N(CC(=O)NCc1ccco1)c1ccc2c(c1)OCO2 -0.19%, CO[C@H]1COC(=O)[C@H](Cc2ccccc2)NC(=O)C/C=C\[C@@H](C)[C@H](OC)COC(=O)C/C=C\[C@@H]1C -1.56% [at 11.5 µM], O=C1NS(=O)(=O)c2ccccc21 1.43%, CC1(C)C=CC(=O)[C@]2(C)C1CC(=O)[C@]1(C)C2CC[C@@]2(C)C(c3ccoc3)OC(=O)C3OC321 (stereo partly drawn) -0.79%, CC(=O)OCC(=O)[C@@]1(O)CCC2C3CCC4=CC(=O)CC[C@]4(C)C3C(=O)C[C@]21C (stereo partly drawn) -0.497%, COC1[C@H](OC(N)=O)C(O)[C@H](Oc2ccc3c(O)c(NC(=O)c4ccc(O)c(CC=C(C)C)c4)c(=O)oc3c2C)OC1(C)C (stereo partly drawn) -0.344%, CC(CCO)Nc1nc2c([nH]1)c(=O)n(C)c(=O)n2C (stereo not drawn) -0.389%, C=CCN(c1ccc(C(N)=O)cc1)S(C)(=O)=O 1.76%, CCCCNc1nc2c(c(=O)[nH]c(=O)n2C)n1CCOc1ccccc1 1.95%, CCCc1nc2c(C)cc(-c3nc4ccccc4n3C)cc2n1Cc1ccc(-c2ccccc2C(=O)O)cc1 -1.74%, CCc1c(C)sc(NC(=O)OC)c1C(=O)N1CCOCC1 -1.76%

— PubChem BioAssay AID900 (National Center for Advancing Translational Sciences (NCATS), 2007)
